Bioassay records deposited in PubChem BioAssay by National Center for Advancing Translational Sciences (NCATS).
TDP1 cell noCPT = qHTS for Inhibitors of human tyrosyl-DNA phosphodiesterase 1 (TDP1): qHTS in cells in absence of CPT; DT40 Tdp1-/- hTDP1 cells, no CPT, ATP luminescence, 48 h; Potency, µM (top dose mostly 46.2 µM), for inactives: top-dose activity change, negative = growth inhibition, actives largely listed as inhibitors; 420,000 tested, 15% active; AID 686978, 2013; note: nearly all actives have a fitted effect of over 55% in size
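Stably hTDP1-transfected Tdp1-null chicken DT40 cells were treated with library compounds minus camptothecin and grown for at least 48 hr at 37 °C, after which cellular ATP was quantified by luminescence.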
HT1080-NT tox = kills 2HG-producing HT-1080-NT fibrosarcoma cells; 360,000 tested, 1.6% active; HT-1080-NT fibrosarcoma viability, CellTiter-Glo ATP luminescence, 48 h; Potency, µM (series often up to 46.1 µM), for inactives: top-dose activity, negative = less viability, hits mostly cytotoxic;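 note: NT is the 2HG producing partner of a matched IDH1 knockdown line; 0% = DMSO-treated cells and -100% = media-only wells without cells; nearly all actives have a fitted effect of over 55% in size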
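Luminescent CellTiter-Glo readout after 48 hours of compound exposure at 37 degrees C defined viability of HT-1080-NT cells. Activity was normalized to DMSO wells and cell-free media wells; concentration-response curves were fitted and assigned curve classes.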
HT1080 IDH1KD tx = HT-1080 IDH1 knockdown cell toxicity (counter line); 360,000 tested, 2% active; AID 686971; Potency, µM (series often up to 46.1 µM), inactives show at the highest dose activity, negative = toxicity, most hits filed as cytotoxic; HT-1080 IDH1 knockdown viability, ATP luminescence, 48 h;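 note: 0% = DMSO wells and -100% = cell-free medium wells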
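In this qHTS, HT-1080 cells depleted of IDH1 are exposed for 48 h at 37 °C to compound titrations. Toxicity is scored from CellTiter-Glo luminescence, with DMSO as full viability and medium alone as none.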
KB-V1 cytotox = KB-V1 MDR subline cytotoxicity. AID 1347076. Potency, µM (doses to about 46.1 µM), usual class: cytotoxic. 400,000 tested, 3.4% active. KB-V1 MDR cells viability, CellTiter-Glo, 72 h; note: nearly all actives have a fitted effect of over 60% in size
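Cytotoxicity toward P-gp-expressing KB-V1 cells was determined as loss of CellTiter-Glo luminescence after 72 h at 37 degrees C. Compounds were tested in quantitative HTS format across a concentration range, with curves fitted to normalized data.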
TDP1 cell CPT = DT40-hTDP1 cell growth loss with CPT; chicken DT40 Tdp1-/-;hTDP1 cells + 20 nM CPT, ATP luminescence, 48 h; Potency, µM (doses to about 46.2 µM), for inactives: at the top dose activity change, negative = growth inhibition, usual class: inhibitors; 420,000 tested, 12% active; AID 686979; note: nearly all actives have a fitted effect of over 55% in size
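Cell growth measured by CellTiter-Glo luminescence after a minimum 48 h, 37 C compound exposure with 20 nM CPT in Tdp1-knockout DT40 cells stably expressing hTDP1, seeded 400/well; qHTS titration format.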
KB-3-1 tox = KB-3-1 parental cell cytotoxicity | Potency, µM (top dose mostly 46.1 µM), usual class: cytotoxic | 400,000 tested, 1.4% active | KB-3-1 viability, CellTiter-Glo ATP luminescence, 72 h | AID 1347075; note: nearly all actives have a fitted effect of over 60% in size
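Parental KB-3-1 viability, qHTS format: 72 h compound exposure, 37 °C; CellTiter-Glo; media-only wells and DMSO plates as controls; concentration-effect fits on corrected data.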
* hit, by the source's call; i = inactive; ? = inconclusive; / = no result given; [ ] = remark or other dose. Rows were chosen to be rich in hits. Some 19% of all compounds tested hit in one or more screens of this group. Calls come from the whole dose curve; as a rule, active = well fitted curve in the direction sought with a large enough effect; inconclusive = small, poorly fitted or top-dose-only effect, or another doubt; inactive = no such curve, though single readings can be large; an effect the other way counts as inactive or inconclusive. Unless noted, % is set by controls: 0 for no effect and ±100 for the full control effect; potency is the fitted concentration of half-maximal effect.

SMILES | TDP1 cell noCPT | HT1080-NT tox | HT1080 IDH1KD tx | KB-V1 cytotox | TDP1 cell CPT | KB-3-1 tox
O=C(Cn1cnc2onc(-c3ccc(F)cc3)c2c1=O)N1CCN(c2ccccc2F)CC1 | ? | / | / | i | ? | i
Cc1cc(NS(=O)(=O)c2ccc(NC(=O)COc3ccc(Cl)cc3)cc2)nc(C)n1 | ? | / | / | i | ? | i
O=C(CN1CCN(C(C(=O)Nc2cc(C(F)(F)F)ccc2Cl)c2ccccc2)CC1)NC1CC1 (configuration not stated) | ? | -4% | -2% | ? | 21µM* | ?
COc1cccc(CN(C)CC(=O)Nc2c(C)cccc2C(C)C)c1 | ? | -6% | -24% | ? | ? | ?
O=C(COc1ccc2ccccc2c1Br)Nc1ccncc1 | 7.3µM* | -19% | ? | / | 10µM* | /
CC(C)(C)NC(=O)Nc1ccc(Cn2cc(C(F)(F)F)ccc2=O)cc1 | ? | 0% | 2% | i | 21µM* | i
COc1ccc(C2c3ccc(O)cc3Oc3ncn(CC(C)C)c(=N)c32)cc1 (configuration not stated) | ? | -5% | -1% | i | ? | i
CCOC(=O)CCCCCC(=O)Nc1ccc2c(c1)C(=O)N([C@@H](C)CO)C[C@H](C)[C@H](CN(C)C(=O)NC(C)C)OCCCC[C@H](C)O2 | -14% | -2% | 4% | i | -4% | i
COc1cc(O)c(C(=O)/C=C/c2ccccc2)c(OC)c1 | 18µM* | ? | ? | ? | 15µM* | ?
O=S(=O)(c1ccc2c(c1)CCCC2)N1CCN(c2nc(-c3ccccc3)nc3ccccc23)CC1 | 10µM* | / | / | i | 10µM* | i
CC[C@H](C)[C@H](NC(=O)OCc1ccccc1)C(=O)OCC(=O)N1CCN(c2ccc(F)cc2)CC1 | ? | -15% | -7% | i | ? | i
COC(=O)[C@H](C)N(Cc1ccc(Cl)c(Cl)c1)S(=O)(=O)CCNC1CCCC1 | 21µM* | -25% | -27% | i | ? | i
COc1ccc(NC(=O)CCS(=O)(=O)c2nc(-c3ccc4c(c3)OCO4)cc(C(F)(F)F)n2)cc1OC | ? | / | / | i | ? | i
Cc1ccc(/C=N/NC(=O)CNC(=O)COc2ccccc2)cc1 | -7% | ? | 27% | i | 8% | i
COCCn1cnc2c(c1=O)c1nc3ccccc3nc1n2/N=C/c1cccc(OC)c1 | 12µM* | 8% | 5% | ? | 13µM* | i
COc1ccccc1N1CCN(C(=O)C2CCN(S(=O)(=O)c3cn(C)cn3)CC2)CC1 | -15% | / | / | / | -2% | /
Cc1ccc(CNC(=O)C2CCN(C(=O)c3cnn(-c4ccccc4)c3-n3cccc3)CC2)cc1 | 9.2µM* | / | / | / | 12µM* | /
